7 compounds from PubChem BioAssay (NCATS) can be followed below.

Several values for one entry are separate records, joined by “and”; a condition that tells them apart may be missing. Equal values may be shown once. Inconclusive results are not listed. Activity calls are given as the source filed them. Unless noted, calls come from the whole dose curve; as a rule, active = well fitted curve in the direction sought with a large enough effect; inconclusive = small, poorly fitted or top-dose-only effect, or another doubt; inactive = no such curve, though single readings can be large; an effect the other way counts as inactive or inconclusive.

Test [1] addresses Peroxisome proliferator-activated receptor gamma (Homo sapiens) (UniProt P37231). Kind of test: qHTS assay for small molecule agonists of peroxisome proliferator-activated receptor gamma signaling (AID 588536; active = well fitted curve in the direction sought with a large enough effect in the signal ratio, with a control signal flat, not every such curve was filed as active; the % refers to the signal ratio;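 note: 0% = DMSO basal wells and 100% = rosiglitazone at 2 µM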). An outline of the steps: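 Cells were plated and held 6–6.5 h at 37 C, then compounds were added as a titration series. After a further 16 h, CCF4 dye was loaded for 2 h at room temperature and emission at 460/530 nm recorded.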

Test [2] shares this target. The test is described as follows: qHTS assay for small molecule antagonists of peroxisome proliferator-activated receptor gamma signaling (AID 588537; active = well fitted inhibition curve with a large enough effect in the signal ratio, with a control signal flat, not every such curve was filed as active; the % refers to the signal ratio;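 note: reporter cells co-stimulated with 50 nM rosiglitazone agonist during compound treatment; % of control where 0% means no effect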). The gist of the method:
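Antagonist-mode β-lactamase reporter screen run as a titration series. HEK293 PPARγ-UAS-bla cells are stimulated with rosiglitazone (50 nM final) for 16 h, then CCF4 is read at 460/530 nm. Data are scaled between DMSO and rosiglitazone and fitted to the Hill equation.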
In general terms: Quantitative high-throughput screening tests each substance at several concentrations.

Test [3] addresses Vitamin D3 receptor (Homo sapiens) (UniProt P11473). The test is described as follows: qHTS assay for small molecule agonists of vitamin D receptor signaling (AID 588543; calls by dose curve;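 note: 0% = DMSO basal and 100% = reference agonist control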). An outline of the steps: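 qHTS in agonist mode: compound titrations stimulate a VDR-driven β-lactamase reporter in HEK293T cells over 16 h at 37 °C. Response normalized to 50 nM 1α,25-dihydroxyvitamin D3 = 100%, DMSO = 0%; Hill fitting gives EC50 and maximal response.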

Test [4] is described as follows: qHTS assay for small molecule agonists of retinoid X receptor alpha signaling (AID 588544). Particulars: HEK293T RXRa-UAS-bla, beta-lactamase reporter, 18 h; 530 nm emission.
In test [5] the target is Thyroid hormone receptor beta (Homo sapiens) (UniProt P10828). The test is described as follows: qHTS assay for small molecule agonists of thyroid hormone receptor beta signaling (AID 588545; calls by dose curve). The gist of the method:
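Agonist-mode beta-lactamase reporter assay, HEK 293 cells, 2% charcoal/dextran FBS; cells plated 4 hrs, compound 18 hrs at 37 C, CCF4 2 hrs RT. Normalized to 10 nM T3 (100%) and DMSO (0%); Hill fit gives EC50, efficacy.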

Test [6] can be described thus: qHTS assay for small molecule antagonists of retinoid X receptor alpha signaling (AID 588546; active = well fitted inhibition curve with a large enough effect in the signal ratio, with a control signal flat, not every such curve was filed as active; the % refers to the signal ratio;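 note: cells stimulated with 9-cis-retinoic acid as agonist; % is set by controls: 0 for no effect and ±100 for the full control effect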). Particulars: HEK293T RXRa-UAS-bla, beta-lactamase ratio, antagonist mode; measured here: W530 green channel, cytotoxicity proxy. The gist of the method: (§1)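 Beta-lactamase reporter inhibition, read as CCF4 fluorescence ratio (ex 405, em 460/530 nm) after 2 h at RT. HEK293T UAS-bla cells, 2500/well, were stimulated with 9-cis-RA at 500 or 100 nM final alongside test compound for 18 h at 37 C.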

The target of test [7] is Retinoic acid receptor RXR-alpha (Homo sapiens) (UniProt P19793). Described as above. Particulars: HEK293T RXRa-UAS-bla, beta-lactamase ratio, antagonist mode. The gist of the method:
as §1

Test [8] can be described thus: qHTS assay for small molecule activators of the p53 signaling pathway (AID 651743; active = well fitted activation curve with a large enough effect in the signal ratio, not every such curve was filed as active; the % refers to the signal ratio; note: potency is the fitted concentration of half-maximal effect; for activation: series mostly up to about 92 µM; % of control where 0% means no effect). The following applies: HCT-116 p53RE-bla, beta-lactamase FRET ratio, 16 h; activation: stronger effect = higher value. The gist of the method:
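After 16 hours compound treatment at 37 C, HCT-116 cells stably expressing p53RE-driven beta-lactamase were loaded with LiveBLAzer B/G FRET substrate for 2 hours at room temperature. Fluorescence intensity served as the p53 activation read-out.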

A short description of test [9]: qHTS assay for small molecule activators of the nuclear factor-kappa B (NF-kB) signaling pathway (AID 651749; active = well fitted activation curve with a large enough effect in the signal ratio; the % refers to the signal ratio; note: series mostly up to about 77 µM; % of control where 0% means no effect). Particulars: NF-kB-bla ME-180 cells, beta-lactamase FRET ratio, 16 h; activation: stronger effect = higher value. The gist of the method: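 Activation measured after 16 hr compound treatment at 37C, 5% CO2, of 2,000 ME-180 cells/well stably expressing an NF-kB response element–driven beta-lactamase reporter, via FRET-disruption fluorescence.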

The nature of test [10]: qHTS assay for environmental chemicals that activate the Aryl hydrocarbon Receptor (AhR) signaling pathway (AID 651777). For activation: % of control where 0% means no effect. Note: nearly all actives have a fitted effect of over 15% in size. Note: potency is the fitted concentration of half-maximal effect. The following applies: 1A2-DRE human hepatoma cells, luciferase, 24 h; activation: stronger effect = higher value. The gist of the method: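 Induction of CYP1A2 transcription through AhR is detected by luciferase in 1A2-DRE hepatoma cells. Compounds or DMSO act for 24 hr at 37 C before a 30 min One-Glo step at room temperature.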

Test [11] addresses Peroxisome proliferator-activated receptor alpha (Homo sapiens) (UniProt Q07869). Kind of test: qHTS assay for small molecule agonists of the peroxisome proliferator-activated receptor alpha (PPARalpha) signaling pathway (AID 651778). Note: % of control where 0% means no effect. The following applies: PathHunter PPARalpha complementation, chemiluminescence, 6 h; max response: stronger effect = higher value. The gist of the method: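 Chemiluminescence from complemented enzyme reported PPARalpha activation in cells after 6 hr of compound treatment at 37 C. The detection reagent was incubated for 60 min at room temperature, and compounds were scored as agonists.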

Test [12] in a line: qHTS assay for small molecule agonists of the antioxidant response element (ARE) signaling pathway measured by Nrf2-dependant transcriptional activity (AID 720636; active = well fitted curve in the direction sought with a large enough effect in the repeat runs; an effect the other way counts as inactive or inconclusive; note: potency is the fitted concentration of half-maximal effect;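 for activation: HepG2 cells with an ARE-driven luciferase reporter; % of control where 0% means no effect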). An outline of the steps: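 We exposed ARE-luc HepG2 cells, seeded in assay medium with 1% dialyzed FBS and allowed 6 hr to adhere, to test compounds overnight (16 hr, 37 C) before measuring luciferase with ONE-Glo.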

Test [13] is described as follows: qHTS assay for small molecule agonists of the antioxidant response element (ARE) signaling pathway measured by Nrf2-dependant transcriptional activity - cell viability counter screen (AID 720653; active = well fitted curve in the direction sought with a large enough effect in the repeat runs; an effect the other way counts as inactive or inconclusive; note: % is set by controls: 0 for no effect and ±100 for the full control effect). The following applies: ARE-bla HepG2 viability, CellTiter-Glo ATP luminescence, 16 h; max response: stronger effect = lower value. The gist of the method: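 Cytotoxicity counter screen: intracellular ATP quantified by CellTiter-Glo luminescence in the same ARE-bla HepG2 plates, after 16 h compound exposure and a 2 h beta-lactamase substrate step.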

The nature of test [14]: qHTS assay for cell viability of HEK293 cells (AID 743288). For max response: % is set by controls: 0 for no effect and ±100 for the full control effect. Note: nearly all actives have a fitted effect of over 50% in size. Note: potency is the fitted concentration of half-maximal effect. The following applies: ATP luminescence (CellTiter-Glo), 18 h; max response: stronger effect = lower value. The gist of the method: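 Quantitative high-throughput screen: compounds were pinned onto parental HEK293 cells (2,000 per well) after a minimum 5 h settling at 37 C, incubated 18 h at 37 C, and intracellular ATP measured by luciferase luminescence.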

Test [15] is described as follows: qHTS assay for cell viability of the p53RE-bla HCT-116 cell line (AID 743292). Note: nearly all actives have a fitted effect of over 55% in size. Note: potency is the fitted concentration of half-maximal effect. An outline of the steps: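 In this qHTS counter-screen, metabolically competent p53RE-bla HCT-116 cells were counted via their ATP content. Compounds were applied for 16 h at 37 C and luciferase-coupled luminescence was measured.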
Test [16] addresses Nuclear receptor subfamily 1 group I member 2 (Rattus norvegicus) (UniProt Q9R1A7). Kind of test: qHTS assay for small molecule activators of the rat pregnane X receptor (rPXR) signaling pathway (AID 651751; call rule not given here; note: 0% is about no effect). The following applies: rPXR reporter cells, luciferase (One-Glo), 24 h.
Test [17] addresses Glucocorticoid receptor (Homo sapiens) (UniProt P04150). Kind of test: qHTS assay for small molecule antagonists of glucocorticoid receptor signaling (AID 588533; active = well fitted inhibition curve with a large enough effect in the signal ratio, with a control signal flat, not every such curve was filed as active; the % refers to the signal ratio;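 note: cells stimulated with 2 nM dexamethasone as agonist; % is set by controls: 0 for no effect and ±100 for the full control effect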). The gist of the method: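 Antagonist-mode qHTS: compound titrations added to GRE-bla HeLa cells, then dexamethasone 2 nM final; 18 h, 37 C. CCF4 FRET fluorescence normalized to dexamethasone and DMSO; IC50 from Hill fit.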

Test [18] has the same target. The test is described as follows: qHTS assay for small molecule agonists of glucocorticoid receptor signaling (AID 588532; active = well fitted curve in the direction sought with a large enough effect in the signal ratio, with a control signal flat; the % refers to the signal ratio;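 note: 100% = dexamethasone at 0.1 µM and 0% = DMSO only wells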). Particulars: HeLa MMTV-bla, beta-lactamase ratio, agonist, 18 h; stronger effect = higher value; percent of dexamethasone control, DMSO zero. An outline of the steps: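 Quantitative HTS using CellSensor MMTV-bla HeLa cells in charcoal/dextran-treated serum; compounds tested up to 92 uM. After 18 h at 37 C, CCF4 dye reported reporter induction.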

Test [19] is described as follows: qHTS assay for small molecule activators of the human pregnane X receptor (PXR) signaling pathway (AID 720659; call rule not given here; note: 0% is about no effect).

Sequence of Thyroid hormone receptor beta (Homo sapiens) (P10828 whole entry, looked up): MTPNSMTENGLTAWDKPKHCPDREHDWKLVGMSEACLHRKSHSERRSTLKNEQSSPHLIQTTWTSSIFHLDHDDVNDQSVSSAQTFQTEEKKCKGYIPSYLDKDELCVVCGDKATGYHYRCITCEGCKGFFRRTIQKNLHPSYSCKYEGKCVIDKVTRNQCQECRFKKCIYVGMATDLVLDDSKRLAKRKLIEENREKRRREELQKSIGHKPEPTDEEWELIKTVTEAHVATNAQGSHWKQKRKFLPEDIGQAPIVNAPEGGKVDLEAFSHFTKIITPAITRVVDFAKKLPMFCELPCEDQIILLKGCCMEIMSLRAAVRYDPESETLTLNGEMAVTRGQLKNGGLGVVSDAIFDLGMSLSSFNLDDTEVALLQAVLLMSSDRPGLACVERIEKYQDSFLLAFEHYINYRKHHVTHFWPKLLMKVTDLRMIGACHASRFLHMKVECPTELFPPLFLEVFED
Sequence of Peroxisome proliferator-activated receptor gamma (Homo sapiens) (P37231 whole entry, looked up): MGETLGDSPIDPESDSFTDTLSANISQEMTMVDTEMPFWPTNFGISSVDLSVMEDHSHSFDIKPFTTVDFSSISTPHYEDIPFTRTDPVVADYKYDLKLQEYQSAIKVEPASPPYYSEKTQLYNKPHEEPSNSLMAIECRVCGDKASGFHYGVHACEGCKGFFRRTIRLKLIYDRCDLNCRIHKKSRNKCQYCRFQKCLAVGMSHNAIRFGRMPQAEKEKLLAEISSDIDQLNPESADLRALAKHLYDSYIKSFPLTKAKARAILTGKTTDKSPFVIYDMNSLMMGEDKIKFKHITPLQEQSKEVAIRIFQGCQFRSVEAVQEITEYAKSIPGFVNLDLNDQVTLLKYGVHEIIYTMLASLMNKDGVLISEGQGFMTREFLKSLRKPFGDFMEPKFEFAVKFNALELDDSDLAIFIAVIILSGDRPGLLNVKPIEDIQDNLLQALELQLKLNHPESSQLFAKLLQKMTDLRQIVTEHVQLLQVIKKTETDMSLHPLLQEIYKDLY
Sequence of Peroxisome proliferator-activated receptor alpha (Homo sapiens) (Q07869 whole entry, looked up): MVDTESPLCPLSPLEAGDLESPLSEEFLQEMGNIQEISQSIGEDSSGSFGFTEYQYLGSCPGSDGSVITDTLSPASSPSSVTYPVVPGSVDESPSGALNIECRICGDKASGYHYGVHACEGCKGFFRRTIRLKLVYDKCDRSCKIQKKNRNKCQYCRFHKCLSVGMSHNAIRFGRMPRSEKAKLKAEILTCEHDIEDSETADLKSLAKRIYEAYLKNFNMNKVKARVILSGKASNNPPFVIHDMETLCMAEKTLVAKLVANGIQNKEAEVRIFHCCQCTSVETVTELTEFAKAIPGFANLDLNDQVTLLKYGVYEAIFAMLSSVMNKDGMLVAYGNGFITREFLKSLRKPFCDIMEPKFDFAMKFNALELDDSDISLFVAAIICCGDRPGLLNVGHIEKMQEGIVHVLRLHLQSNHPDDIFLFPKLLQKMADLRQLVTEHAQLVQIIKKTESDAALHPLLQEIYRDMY
Sequence of Retinoic acid receptor RXR-alpha (Homo sapiens) (P19793 whole entry, looked up): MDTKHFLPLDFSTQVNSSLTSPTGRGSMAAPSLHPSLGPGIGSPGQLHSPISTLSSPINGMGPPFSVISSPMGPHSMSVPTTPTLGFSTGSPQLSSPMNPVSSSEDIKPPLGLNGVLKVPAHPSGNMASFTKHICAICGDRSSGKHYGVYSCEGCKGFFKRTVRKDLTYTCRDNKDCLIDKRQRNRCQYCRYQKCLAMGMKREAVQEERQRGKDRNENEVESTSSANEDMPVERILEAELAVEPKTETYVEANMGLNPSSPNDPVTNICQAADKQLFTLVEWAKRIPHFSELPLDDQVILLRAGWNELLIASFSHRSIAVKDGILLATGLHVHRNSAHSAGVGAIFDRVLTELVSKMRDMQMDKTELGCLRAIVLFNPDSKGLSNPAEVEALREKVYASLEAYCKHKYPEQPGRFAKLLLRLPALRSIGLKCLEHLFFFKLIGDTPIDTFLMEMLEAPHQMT
Sequence of Nuclear receptor subfamily 1 group I member 2 (Rattus norvegicus) (Q9R1A7 whole entry, looked up): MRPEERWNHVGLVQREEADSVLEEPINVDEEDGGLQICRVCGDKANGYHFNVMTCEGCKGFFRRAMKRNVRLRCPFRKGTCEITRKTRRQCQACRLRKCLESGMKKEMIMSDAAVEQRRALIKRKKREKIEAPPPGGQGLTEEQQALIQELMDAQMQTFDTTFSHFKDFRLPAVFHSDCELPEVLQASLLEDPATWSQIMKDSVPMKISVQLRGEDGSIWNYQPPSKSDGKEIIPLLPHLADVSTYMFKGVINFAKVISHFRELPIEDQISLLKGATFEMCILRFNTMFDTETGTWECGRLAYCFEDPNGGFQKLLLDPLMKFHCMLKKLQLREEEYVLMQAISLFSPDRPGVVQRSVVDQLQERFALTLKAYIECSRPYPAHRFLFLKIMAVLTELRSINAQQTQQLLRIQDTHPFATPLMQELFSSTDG
Sequence of Glucocorticoid receptor (Homo sapiens) (P04150 whole entry, looked up): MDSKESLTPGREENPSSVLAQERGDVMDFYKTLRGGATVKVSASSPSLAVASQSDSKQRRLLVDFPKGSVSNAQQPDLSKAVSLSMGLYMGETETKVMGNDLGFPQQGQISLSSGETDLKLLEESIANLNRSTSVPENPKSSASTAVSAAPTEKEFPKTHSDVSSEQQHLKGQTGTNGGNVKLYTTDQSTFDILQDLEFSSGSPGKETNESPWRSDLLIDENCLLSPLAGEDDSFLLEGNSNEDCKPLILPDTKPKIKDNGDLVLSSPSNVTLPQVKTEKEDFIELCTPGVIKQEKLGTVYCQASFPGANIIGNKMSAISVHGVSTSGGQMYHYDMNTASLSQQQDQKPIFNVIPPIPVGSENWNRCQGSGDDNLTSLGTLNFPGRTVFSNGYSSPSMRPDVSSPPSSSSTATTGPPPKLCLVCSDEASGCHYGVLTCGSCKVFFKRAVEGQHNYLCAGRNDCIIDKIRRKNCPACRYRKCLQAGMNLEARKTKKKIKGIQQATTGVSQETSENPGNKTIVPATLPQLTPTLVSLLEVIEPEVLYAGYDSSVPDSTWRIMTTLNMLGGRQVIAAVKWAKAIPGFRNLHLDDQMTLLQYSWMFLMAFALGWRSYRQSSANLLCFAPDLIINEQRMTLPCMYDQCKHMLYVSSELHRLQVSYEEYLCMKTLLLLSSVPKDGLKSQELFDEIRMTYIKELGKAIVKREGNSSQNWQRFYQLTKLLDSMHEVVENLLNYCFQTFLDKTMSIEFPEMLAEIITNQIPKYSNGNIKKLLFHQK
Sequence of Vitamin D3 receptor (Homo sapiens) (P11473 whole entry, looked up): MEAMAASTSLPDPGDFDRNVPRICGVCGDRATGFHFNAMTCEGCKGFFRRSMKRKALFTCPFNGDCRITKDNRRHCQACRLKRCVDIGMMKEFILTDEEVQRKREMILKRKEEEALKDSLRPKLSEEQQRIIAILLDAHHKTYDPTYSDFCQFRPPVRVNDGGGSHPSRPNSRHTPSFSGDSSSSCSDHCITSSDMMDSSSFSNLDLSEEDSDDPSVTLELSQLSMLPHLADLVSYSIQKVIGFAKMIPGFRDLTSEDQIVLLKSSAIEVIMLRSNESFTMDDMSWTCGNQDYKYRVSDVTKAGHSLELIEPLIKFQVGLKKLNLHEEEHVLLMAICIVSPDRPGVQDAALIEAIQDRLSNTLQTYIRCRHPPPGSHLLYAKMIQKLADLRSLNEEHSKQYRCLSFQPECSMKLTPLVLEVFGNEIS

Turning to `CC1(C)C(=O)N(Br)C(=O)N1Cl`, the result in test [1] and in test [3] was inactive. Moreover, the Potency entry in [2], in [5], in test [12] and in [15] was “inactive” each time. Moreover, the max response is -10% in test [4]; -9.45% in test [6]; -6.62% (inactive) in test [7]; -1.51% (inactive) in test [11]; -11.1% (inactive) in test [13]; -4.13% (inactive) in test [14]. In addition, the max response in test [16] is 1.46% (inactive). For the same compound, the activation was 2.83% (inactive) in [8], -2.38% (inactive) in test [9] and 1.28% (inactive) in test [10].

On to `S=C([S-])NCCNC(=S)[S-].[Mn+2]`, for which the Potency entry in test [17], in [2], in test [5] and in [15] was “inactive” in each case. Besides, the compound was classed as inactive in test [1] and in test [3]. Moreover, in [10], the activation is 2.64% (inactive) and 10.8% (inactive). The max response in [13] is -8.97% (inactive) and -21.3% (inactive); in test [14], -16.3% (inactive); in test [16] it was -0.103% (inactive) and -4.92% (inactive).

As to `Oc1ccc(Nc2ccccc2)cc1`, the activation is -7.61% (inactive) in test [18], 16.3% (inactive) in [8], -2.8% (inactive) in test [9] and -0.687% (inactive) in [10]. Besides, the Potency entry in [17], in test [5] and in [15] was “inactive” throughout. For the same compound, the compound was classed as inactive in test [3] and in [19]. Moreover, the max response in test [11] was -0.779% (inactive); in test [13] it was -6.61% (inactive); in [14], -10.5% (inactive); in [16], 0.0407% (inactive).

Consider `O=C(Nc1ccccc1)c1cc(Cl)ccc1O`, for which the compound was classed as inactive in [3] and in [19]. The Potency result in test [5] was “inactive”. The Potency was 10 µM (active) in test [8], 15.8 µM (active) in test [10] and 35.5 µM (active) in test [15]. Besides, the activation in test [9] is 4.05% (inactive). Besides, in test [11], the max response was 0.537% (inactive).

`CCCCCCCCCCCCCCN(C)C`: the figures for the activation in [18], in test [9] and in [10] were 12.5% (inactive), -1.59% (inactive) and 1.73% (inactive), respectively. In addition, the Potency result in [17], in [5], in test [12] and in [15] was “inactive” throughout. Also, the call in test [1], in test [3] and in [19] was inactive. Moreover, the max response in test [4] is -17%; in test [6], -0.764%; in test [7], -14.8% (inactive); in test [11], -1.88% (inactive); in [13], -6.77% (inactive); in [14], -20.2% (inactive). The max response in test [16] was -1.42% (inactive).

Take `C=CC(=O)OCCOCC(CC)(COCCOC(=O)C=C)COCCOC(=O)C=C`: the activation in [18] was -19.8% (inactive); in test [8] it was 14.9% (inactive); in [10], 5.29% (inactive). For the same compound, the compound was called inactive in test [3] and in test [19]. The figures for the max response in [11] and in test [13] were -0.796% (inactive) and -10.9% (inactive), respectively. Besides, the Potency was 21.7 µM (active) in test [12] and 39.8 µM (active) in test [14].

In the case of `CCCCC(CC)CN1C(=O)C2C3C=CC(C3)C2C1=O` (configuration not stated), the activation in test [18] is -12.6% (inactive); in test [8] it was -2.19% (inactive); in test [9], 0.646% (inactive); in test [10] it was -3.03% (inactive). Further, the call in test [1] and in [3] was inactive. Moreover, the Potency entry in test [2], in test [5] and in [12] was “inactive” throughout. The max response in test [6] is 8.85%; in test [7], -2.63% (inactive); in test [11] it was 7.9% (inactive); in [13] it was 8.11% (inactive); in test [14] it was -5.32% (inactive).
